# Laboratory results taken from paper PMC4552634, “A New Set of Chemical Starting Points with Plasmodium falciparum Transmission-Blocking Potential for Antimalarial Drug Discovery” (PLoS ONE, 2015).
# Tested on: P. falciparum stage V gametocytes
# Set-up: BacTiter-Glo ATP luminescence viability of purified stage V gametocytes in 384-well plates, per cent inhibition versus DMSO
# Settings: 48 h, 5 µM; inhibitor
# Experimental: Once purified, gametocytes were counted using a Neubauer chamber, and the density was adjusted to 2.5 x 10^5 gametocytes/mL. Fifty μL of the gametocyte suspension (1.25 x 10^4 gametocytes) were added to each well of the 384-well plate containing the compounds, using a Multidrop combi (Thermo Electron Corporation). Plates were shaken for 5 sec to homogenize and then incubated at 37°C for 48 h in an atmosphere of 5% CO2, 5% O2, 90% N2. The ATP level of each well was determined using the BacTiter-Glo reagent (Promega) according to the recommendations of the manufacturer. The BacTiter-Glo assay generates a ‘glow-type’ luminescent signal produced by the luciferase reaction, which consists of mono-oxygenation of luciferin catalyzed by luciferase in the presence of Mg^2+, ATP and molecular oxygen. The luminescence was measured using a plate reader (Victor V, Perkin Elmer). […] The background value was subtracted from every other value of the assay prior to further calculation. The average of 16 replicates of vehicle control (0.5% or 0.1% DMSO) represents 100% of signal. Related to this value, each test concentration was calculated as percentage of control. All the calculations were done using MS Excel software. The compounds which presented inhibition ≥ 90% at 5 μM were progressed to the assay at 1 μM. […]
row,SMILES,% Inhibition [%]
1,CCC1CN2CCc3cc(OC)c(OC)cc3C2CC1CC1NCCc2cc(OC)c(OC)cc21 (centres unmarked) [TCMDC-125849],100.9
2,CC[C@H]1CN2CCc3cc(OC)c(OC)cc3[C@@H]2C[C@@H]1C[C@H]1NCCc2cc(OC)c(OC)cc21 [TCMDC-125531],96.47
